Autophagy mod – autophagy modulation, high-content screen; calls only at 10 µM (by protocol); MEF GFP-LC3 puncta imaging; test concentration mostly 10 µM; hit rate 0.98% among 190,000; AID 463193;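 active means percentage of spot-positive cells more than 3 SD above its plate mean, without a fluorescence outlier flag or 80% toxicity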;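 further: spot-positive cell cutoff set from DMSO-treated cells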
Insulin prom inh – TRM-6 insulin promoter activity inhibition; AID 1273; hit rate 0.9% among 130,000; TRM-6 cells (human fetal islet line), insulin promoter-eGFP reporter, imaging; reporter expression induced with tamoxifen; inhibition, % at 2 µM;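 active means inhibition above the mean plus 3 SD, with well images judged a real hit on visual review, cut at about 60% in these data, passing the limit was not always enough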
WT yeast gro inh – growth inhibition of WT yeast, mitochondrial fusion screen; mitochondrial fusion phenotypic screen, WT strain; inhibition, % at 10 µM; hit rate 2.1% among 190,000; in the data active means inhibition above about 58%; tested in S. cerevisiae
Insulin prom up – MIN6 insulin promoter up-regulation. AID 1625. MIN6 insulin promoter-GFP reporter, high-content imaging; stronger effect = higher value. z-score at 5 µM. hit rate 0.3% among 190,000;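 active means z-score above 3 at 5 µM with at least 500 cells counted in the well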
Lmaj promast – inhibitors of Leishmania major promastigote growth; Leishmania major promastigotes, resazurin fluorescence viability; inhibition, % at 10 µM; hit rate 9% among 200,000; in the data active means inhibition above about 50%;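 further: promastigotes grown with compound for 44 hours at 28 °C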
Numbers without * were called inactive; i = inactive; ? = inconclusive; . = not tested or not shown; + = active, no number. In the library only some 11% were active in any assay of this set; here they are far more common.

SMILES	Autophagy mod	Insulin prom inh	WT yeast gro inh	Insulin prom up	Lmaj promast
Cc1ccc(C(=O)Nc2ccccc2C(=O)NCc2ccco2)cc1S(=O)(=O)N1CCCCC1	i	-24	16	-3.3	62*
CC(C)c1cc(CN2CCN(Cc3ccc(F)c(F)c3)C(CCO)C2)[nH]n1 (stereo not drawn)	i	33	3	-0.73	6
O=C(/C=C/c1ccccc1)NC(=S)NNC(=O)c1cccnc1	i	-18	-3	.	55*
O=C(Cc1ccccc1)N/N=C/c1ccc[nH]1	.	.	.	0.18	.
O=C1/C(=C/c2ccncc2)SC(=S)N1C1CCS(=O)(=O)C1 (stereo not drawn)	i	0	-14	-0.66	100*
NCCOc1ccccc1Cc1ccccc1	i	-47	0	.	99*
Cc1cc(F)ccc1NCc1cccnc1	i	-22	-10	-0.24	-6
Cc1ccc(-c2nc3cc(NC(=O)C(C)C)ccc3o2)cc1	i	46	-3	0.49	4
Cc1nnc(SCCn2c(N3CCN(c4ccccc4)CC3)nc3c2c(=O)n(C)c(=O)n3C)s1	.	.	12	.	.
CCC1(c2ccc(Cl)cc2)NC(=S)N(c2ccc(C)cc2)N1 (stereo not drawn)	i	52	68*	-0.03	-13
C=CCOc1c(OC)cc(/C=N/Nc2cccc(C(=O)O)c2)c(Br)c1Br	i	-28	-8	0.53	-7
Cc1ccc(Nc2nc(-c3ccc(S(=O)(=O)N4CCCC4)cc3)cs2)cc1C	i	.	11	-2.9	90*
COCCNC(=O)c1cc(Br)ccc1Cl	i	50	5	0.62	-3
COC(=O)c1ccc(N2C(=O)C3CC(C)=C(C)CC3C2=O)cc1 (stereo not drawn)	i	.	-5	-0.04	-2
COc1cc2c(C)nc(C)c(C#N)c2cc1OC	i	-43	10	-0.77	17
CCN1CCN(C(=O)c2ccc(Sc3ccccc3Cl)c([N+](=O)[O-])c2)CC1	i	-27	-14	0.29	89*
O=C(OC(C(=O)Nc1cc(Cl)cc(Cl)c1)c1ccccc1)C1=COCCO1 (stereo not drawn)	i	40	58*	-0.34	12
Cc1ccc(-n2nc3c(c2NC(=O)c2ccc4c(c2)OCO4)CS(=O)C3)cc1 (stereo not drawn)	i	60	-11	0.06	-3
CN1/C(=C\P(=O)(N(C)C)N(C)C)C(C)(C)c2ccccc21	i	.	7	-2.7	99*
O=C(O)CN(c1cccc(C(F)(F)F)c1)S(=O)(=O)c1ccccc1	i	.	-2	-0.43	-7
NC(=O)COC(=O)c1ccc(Cl)c(S(=O)(=O)N(Cc2ccccc2)c2ccc(Cl)cc2)c1	i	.	77*	-0.28	-1
O=C(OC(C(=O)NCc1ccc2c(c1)OCO2)c1ccc(Cl)cc1)c1ccco1 (stereo not drawn)	i	-14	10	-0.09	-3
Cc1cccc(OCCCC(=O)O)c1	i	29	-6	-0.49	-5
CC(=O)Nc1ccccc1NC(=O)c1ccc(C)c(C)c1	i	.	18	0.1	2
CCC(=O)Nc1cc(-c2nn(C)c(=O)c3ccccc23)ccc1N1CCOCC1	i	-33	-17	1.4	0
SMILES	Autophagy mod	Insulin prom inh	WT yeast gro inh	Insulin prom up	Lmaj promast
CCc1nnc(NC(=O)CSc2nc3cc(OC)ccc3cc2C)s1	i	-29	-2	0.18	2
CC1(c2cc([N+](=O)[O-])cc([N+](=O)[O-])c2)CC(C)(C)N(C(=O)c2ccccc2)c2ccccc21 (stereo not drawn)	i	.	40	-0.26	98*
CC1(C)Cc2ccccc2-c2nnc(SCc3ccccc3)n21	i	-487	9	.	30
CCN(c1ccccc1)S(=O)(=O)c1ccc(Cl)c(NC(=O)CN2CCCCCC2)c1	.	.	.	-1.3	.
O=C(COC(=O)c1nc(-c2ccccc2)n(-c2cccc(C(F)(F)F)c2)n1)NCc1cccs1	i	-44	5	-0.04	-3
CCN(CC)S(=O)(=O)c1cc(NS(=O)(=O)c2cccc(C(=O)O)c2)ccc1C	i	.	-9	0.18	-5
CCCCN1/C(=C/c2ccc3ccccc3[n+]2CC)Sc2ccccc21	+	.	71	?	100*
Cc1ccc(C(=O)C(C)N(C(=O)c2ccc(Cl)cc2Cl)N2C(=O)CCCC2=O)cc1 (stereo not drawn)	i	.	-6	0.36	25
COc1ccccc1CCNC(=O)CSc1nnc2ccc(-c3ccncc3)nn12	i	.	-8	0.47	6
COc1cc(NC(=O)CSc2nc(C)c(C)c(C)n2)cc(OC)c1	i	.	3	-0.58	4
COc1cccc(CC2(CO)CCN(CC3=CC[C@H]4C[C@@H]3C4(C)C)CC2)c1	i	-94	-3	-0.53	88*
CNC(=O)c1cc(C(=O)c2c(Cl)cccc2Cl)c[nH]1	i	.	3	0.39	-7
Cc1nc(NCCCn2ccnc2)c2oc3ccccc3c2n1	i	48	-28	0.53	88*
Fc1nc(F)c(F)c(NCCCNc2c(F)c(F)nc(F)c2F)c1F	i	-21	72*	-1.4	11
CCOc1c2ccc(C(=O)NCc3ccccc3OC)cc2nn1CC	i	.	0	-0.45	-3
CS(=O)(=O)c1nc(-c2ccc(Br)cc2)cc(-c2ccccc2)c1C#N	+	36	-34	.	84*
Cc1nc(=O)c(-c2ccccc2)c(C)n1CCCO	i	-14	8	1.6	-5
CC1(C)CN2C(=O)c3ccccc3C2(C)S1 (stereo not drawn)	i	-13	3	-0.34	-6
Cc1cccc(C)c1NC(=S)N1CCC(N(C)CC2CCCO2)CC1 (stereo not drawn)	i	42	.	.	49
COC(=O)c1cc(=O)n(-c2ccc(F)cc2)c(=Nc2ccc(F)cc2)s1	i	-55	47	-0.71	92*
CCc1ccc(/C=C/C(=O)c2c(C)cc(C)[nH]c2=O)cc1	i	46	-14	0.08	59*
CC1CCN(S(=O)(=O)c2cc(C(=O)N3CCN(c4ncccn4)CC3)ccc2Br)CC1	i	-14	-7	0.63	85*
COc1cccc(C2=CC(c3cc(OC)ccc3OC)n3nnnc3N2)c1 (stereo not drawn)	i	-15	22	0.53	92*
NC(=O)c1ccc(NC(=O)c2ccc(CN3CCOCC3)cc2)cc1	i	-11	8	0.32	-4
Cc1cc(C(=O)CSc2nnnn2-c2ccc(O)cc2)c(C)n1Cc1ccc2c(c1)OCO2	i	9	22	-0.95	17
SMILES	Autophagy mod	Insulin prom inh	WT yeast gro inh	Insulin prom up	Lmaj promast
CC1CCN(CCOCCOc2ccc(Br)cc2Cl)CC1	i	-93	43	-1.5	99*
CCOC(=O)C(=CNc1ccc2c(c1)CCN2C(C)=O)C(=O)OCC	.	.	.	-1	.
Cc1cccc(N2CCN(C(=O)c3ccc(CS(=O)(=O)c4ccccc4C)o3)CC2C)c1 (stereo not drawn)	i	.	51	-0.47	59*
Cc1cc(N2CCN(C)CC2)nc2ccc(NC(=S)NCCN3CCc4ccccc4C3)cc12	+	.	11	-4.3	100*
COc1cccc(C2=CC(c3ccccc3)n3nnnc3N2)c1 (stereo not drawn)	i	.	68*	.	45
CSCCC(NC(=O)c1cccc(S(=O)(=O)N2CCOCC2)c1)C(=O)Nc1cccc(C)c1 (stereo not drawn)	i	15	12	0.38	70*
CCc1ccc(CNc2ccc(O)cc2)cc1	i	13	10	.	98*
